Experimental data reported in PubChem BioAssay.
Activity calls are given as the source filed them.

Columns and labels:
[1] = tested on: Plasmodium falciparum Sir2 (PF13_0152, Sir2A); test: pfSir2 binders on small-molecule microarrays, primary screen, biochemical, small-molecule microarray, 635 nm fluorescence (AID 1098); conditions: small-molecule microarray binding, fluorescence 635 nm; higher = more signal;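 further: score merges spot fluorescence intensity with its signal-to-noise ratio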
[2] = small-molecule microarray binders of probe aDKK1, primary screen, biochemical, biotinylated probe, 635/667 nm fluorescence (AID 1099); conditions: higher = more signal;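 further: score merges 667nm spot fluorescence with signal to noise across triplicate slides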
[3] = small-molecule microarray binders of probe aCHRDL2, primary screen, biochemical, biotinylated probe, 635/667 nm fluorescence (AID 1100); conditions: higher = more signal
[4] = splicing luciferase reporter signal modulators, primary screen, spliceosome inhibition project, cell-based, HEK293, splice +/- reporter (AID 1101); conditions: luminescence, 24 h, higher = more signal, called active from +8 up or from −8 down;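 further: HEK293 cells carrying a splicing-competent luciferase reporter gene; test concentration not given here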
[5] = molecular target: Fibroblast growth factor 10 (Homo sapiens) (UniProt O15520); test: FGF10 binders on small-molecule microarrays, primary screen, biochemical, small-molecule microarray, 635 nm fluorescence (AID 1102); conditions: FGF10 binding, fluorescence 635 nm, higher = more signal
[6] = tested on: glycogen synthase kinase-3 (GSK3A per assay name; protocol says GSK3B); test: GSK3 binders on small-molecule microarrays, primary screen, biochemical, small-molecule microarray, 635 nm fluorescence, GSK3A (AID 1103); conditions: small-molecule microarray binding, fluorescence 635 nm; higher = more signal; further: the record names both GSK3A and GSK3B
[7] = molecular target: Epidermal growth factor receptor (Homo sapiens) (UniProt P00533); test: EGFR binders on small-molecule microarrays, primary screen, biochemical, small-molecule microarray, 635 nm fluorescence (AID 1104); conditions: EGFR binding, higher = more signal;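 further: score merges 667 nm emission intensity with spot signal to noise over triplicate slides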
[8] = molecular target: Follistatin-related protein 3 (Homo sapiens) (UniProt O95633); test: FSTL3 binders on small-molecule microarrays, primary screen, biochemical, small-molecule microarray, 635 nm fluorescence (AID 1105); conditions: FSTL3 binding, higher = more signal;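 further: score merges emission near 667 nm and signal to noise per printed spot across three slides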
[9] = molecular target: Dickkopf-related protein 1 (Homo sapiens) (UniProt O94907); test: DKK1 binders on small-molecule microarrays, primary screen, biochemical, small-molecule microarray, 635 nm fluorescence scan (AID 1106); conditions: DKK1 binding, higher = more signal;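 further: score merges emission near 667 nm with signal to noise over three replicate slides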
[10] = tested on: Inhibin beta A chain (activin A); test: INHBA (activin A) binders on microarrays, primary screen, biochemical, small-molecule microarray, 635 nm fluorescence scan (AID 1107); conditions: small-molecule microarray binding, higher = more signal;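 further: mouse activin A protein probed at 4.33 µg/mL on printed slides; score merges bound-protein fluorescence near 667 nm with spot signal-to-noise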
[11] = tested on: Human papillomavirus type 1a protein E7 (residues 44-93); test: HPV1a E7 fragment binders on microarrays, primary screen, biochemical, small-molecule microarray, residues 44-93, 635 nm fluorescence (AID 1108); conditions: small-molecule microarray binding, fluorescence 635 nm; higher = more signal;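 further: E7 fragment applied at 1 µg/mL in TBST for 1 h at 4 C; score combines spot fluorescence with its signal to noise ratio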
[12] = modulators of HCV replicon luciferase signal, primary screen, HCV replication inhibitor project, Huh7 cells, luciferase reporter (AID 1109); conditions: 48 h, higher = more signal;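 further: huh7 hepatoma cells harbouring a luciferase neomycin HCV replicon reporter; luciferase luminescence as measure of HCV replicon replication; test concentration not given here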
[13] = molecular target: Left-right determination factor 2 (Homo sapiens) (UniProt O00292); test: LEFTY2 binders on small-molecule microarrays, primary screen, biochemical, small-molecule microarray, 635 nm fluorescence scan (AID 1110); conditions: LEFTY2 binding, higher = more signal
[14] = molecular target: Calmodulin-1 (Homo sapiens) (UniProt P0DP23); test: CALM1 binders on microarrays, EGTA buffer, profiling panel, biochemical, small-molecule microarray, Cy5-labelled CALM1 (AID 1111); conditions: Cy5-CALM1 binding fluorescence, higher = more signal;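 further: labelled calmodulin applied in Tris saline Tween buffer holding calcium plus EGTA and DTT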
[15] = molecular target: Calmodulin-1 (Homo sapiens) (UniProt P0DP23); test: calcium-bound CALM1 binders on microarrays, profiling panel, artefact control for SMM control-protein annotation, biochemical, small-molecule microarray, Cy5-labelled CALM1, plus calcium (AID 1112); conditions: Cy5-CALM1 binding fluorescence, higher = more signal;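 further: score merges spot fluorescence with signal to noise from triplicate slides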
[16] = small-molecule microarray binders of probe aWnt5a, primary screen, biochemical, biotinylated probe, 635/667 nm fluorescence (AID 1113); conditions: higher = more signal;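 further: score merges 667 nm fluorescence intensity with signal-to-noise per printed feature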
[17] = small-molecule microarray binders of probe aShh, primary screen, biochemical, biotinylated probe, 635/667 nm fluorescence (AID 1114); conditions: higher = more signal;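 further: probe is biotin-labelled aShh protein from a stem cell growth factor screen; measures binding of labelled protein to compounds printed on the slide; score merges feature fluorescence at 667 nm with signal-to-noise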
[18] = small-molecule microarray binders of probe aNog, primary screen, biochemical, biotinylated probe, 635/667 nm fluorescence (AID 1115); conditions: higher = more signal;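 further: probe is biotinylated aNog protein used at 0.15 µg/mL for 1 h at 4 C; z-score combines 667 nm fluorescence of each spot with its signal to noise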
[19] = molecular target: Torsin-1A-interacting protein 1 (Homo sapiens) (UniProt Q5JTV8); test: LAP1 binders from COS7 cell lysate, primary screen, small-molecule microarray, 635/667 nm fluorescence (AID 1116); conditions: COS7-hLAP1 lysate binding, 635 nm fluorescence, higher = more signal
[20] = molecular target: Alpha-bungarotoxin (Bungarus multicinctus) (UniProt P60615); test: alpha-bungarotoxin binders on microarray, profiling panel, artefact control for SMM control protein annotation, biochemical, small-molecule microarray, Alexa647 label, 635/667 nm fluorescence (AID 1117); conditions: alpha-BTX-A647 binding fluorescence, higher = more signal
Chain of Alpha-bungarotoxin (Bungarus multicinctus) (P60615 whole entry, looked up): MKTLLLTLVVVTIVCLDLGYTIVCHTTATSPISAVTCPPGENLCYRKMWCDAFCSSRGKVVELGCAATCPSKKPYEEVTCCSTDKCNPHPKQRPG

Chain of Left-right determination factor 2 (Homo sapiens) (O00292 whole entry, looked up): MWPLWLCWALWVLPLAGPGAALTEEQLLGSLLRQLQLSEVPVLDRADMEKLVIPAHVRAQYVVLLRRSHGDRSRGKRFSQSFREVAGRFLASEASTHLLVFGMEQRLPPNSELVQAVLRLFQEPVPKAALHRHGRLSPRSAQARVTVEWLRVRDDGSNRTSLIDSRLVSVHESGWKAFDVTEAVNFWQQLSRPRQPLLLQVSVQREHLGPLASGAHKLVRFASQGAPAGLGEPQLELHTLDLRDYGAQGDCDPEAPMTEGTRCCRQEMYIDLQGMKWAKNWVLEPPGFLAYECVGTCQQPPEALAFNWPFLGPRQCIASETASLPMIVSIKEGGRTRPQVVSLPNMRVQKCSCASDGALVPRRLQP
Chain of Dickkopf-related protein 1 (Homo sapiens) (O94907 whole entry, looked up): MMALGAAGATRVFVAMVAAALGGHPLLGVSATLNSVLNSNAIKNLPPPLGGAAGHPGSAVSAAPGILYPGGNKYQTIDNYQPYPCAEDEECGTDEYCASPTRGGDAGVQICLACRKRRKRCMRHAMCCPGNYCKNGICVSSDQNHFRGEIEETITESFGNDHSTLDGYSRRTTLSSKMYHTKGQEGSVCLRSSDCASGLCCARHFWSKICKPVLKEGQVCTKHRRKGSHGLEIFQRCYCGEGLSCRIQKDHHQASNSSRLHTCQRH
Chain of Fibroblast growth factor 10 (Homo sapiens) (O15520 whole entry, looked up): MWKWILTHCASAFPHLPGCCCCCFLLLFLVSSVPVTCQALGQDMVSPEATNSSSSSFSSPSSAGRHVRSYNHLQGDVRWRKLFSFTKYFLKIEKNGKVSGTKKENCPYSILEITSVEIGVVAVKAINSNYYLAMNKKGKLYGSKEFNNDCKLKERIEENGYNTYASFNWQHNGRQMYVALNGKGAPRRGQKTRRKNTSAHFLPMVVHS
Chain of Follistatin-related protein 3 (Homo sapiens) (O95633 whole entry, looked up): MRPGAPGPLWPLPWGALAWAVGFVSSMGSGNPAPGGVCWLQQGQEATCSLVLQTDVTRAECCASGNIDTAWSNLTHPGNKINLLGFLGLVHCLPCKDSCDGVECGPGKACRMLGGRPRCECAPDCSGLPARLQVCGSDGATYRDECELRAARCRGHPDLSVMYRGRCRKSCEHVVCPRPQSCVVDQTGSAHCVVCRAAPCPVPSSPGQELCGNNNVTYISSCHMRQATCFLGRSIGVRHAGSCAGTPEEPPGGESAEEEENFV
Chain of Torsin-1A-interacting protein 1 (Homo sapiens) (Q5JTV8 whole entry, looked up): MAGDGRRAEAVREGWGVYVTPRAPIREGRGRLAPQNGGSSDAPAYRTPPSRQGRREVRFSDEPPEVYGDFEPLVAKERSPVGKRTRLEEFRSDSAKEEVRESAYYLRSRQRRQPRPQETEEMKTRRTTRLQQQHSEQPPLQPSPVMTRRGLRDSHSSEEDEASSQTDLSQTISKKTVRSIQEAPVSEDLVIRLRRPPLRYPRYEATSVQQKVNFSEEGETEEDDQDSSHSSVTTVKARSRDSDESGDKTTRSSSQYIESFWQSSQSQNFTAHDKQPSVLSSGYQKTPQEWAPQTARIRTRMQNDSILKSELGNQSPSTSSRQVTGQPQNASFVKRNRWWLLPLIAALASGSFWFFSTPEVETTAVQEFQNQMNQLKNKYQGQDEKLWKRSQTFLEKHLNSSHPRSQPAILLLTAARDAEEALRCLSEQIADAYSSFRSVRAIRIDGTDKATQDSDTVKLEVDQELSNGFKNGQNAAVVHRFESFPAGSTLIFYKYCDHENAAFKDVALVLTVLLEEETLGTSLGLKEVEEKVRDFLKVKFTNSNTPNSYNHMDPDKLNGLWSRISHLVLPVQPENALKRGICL
Chain of Epidermal growth factor receptor (Homo sapiens) (P00533 whole entry, looked up): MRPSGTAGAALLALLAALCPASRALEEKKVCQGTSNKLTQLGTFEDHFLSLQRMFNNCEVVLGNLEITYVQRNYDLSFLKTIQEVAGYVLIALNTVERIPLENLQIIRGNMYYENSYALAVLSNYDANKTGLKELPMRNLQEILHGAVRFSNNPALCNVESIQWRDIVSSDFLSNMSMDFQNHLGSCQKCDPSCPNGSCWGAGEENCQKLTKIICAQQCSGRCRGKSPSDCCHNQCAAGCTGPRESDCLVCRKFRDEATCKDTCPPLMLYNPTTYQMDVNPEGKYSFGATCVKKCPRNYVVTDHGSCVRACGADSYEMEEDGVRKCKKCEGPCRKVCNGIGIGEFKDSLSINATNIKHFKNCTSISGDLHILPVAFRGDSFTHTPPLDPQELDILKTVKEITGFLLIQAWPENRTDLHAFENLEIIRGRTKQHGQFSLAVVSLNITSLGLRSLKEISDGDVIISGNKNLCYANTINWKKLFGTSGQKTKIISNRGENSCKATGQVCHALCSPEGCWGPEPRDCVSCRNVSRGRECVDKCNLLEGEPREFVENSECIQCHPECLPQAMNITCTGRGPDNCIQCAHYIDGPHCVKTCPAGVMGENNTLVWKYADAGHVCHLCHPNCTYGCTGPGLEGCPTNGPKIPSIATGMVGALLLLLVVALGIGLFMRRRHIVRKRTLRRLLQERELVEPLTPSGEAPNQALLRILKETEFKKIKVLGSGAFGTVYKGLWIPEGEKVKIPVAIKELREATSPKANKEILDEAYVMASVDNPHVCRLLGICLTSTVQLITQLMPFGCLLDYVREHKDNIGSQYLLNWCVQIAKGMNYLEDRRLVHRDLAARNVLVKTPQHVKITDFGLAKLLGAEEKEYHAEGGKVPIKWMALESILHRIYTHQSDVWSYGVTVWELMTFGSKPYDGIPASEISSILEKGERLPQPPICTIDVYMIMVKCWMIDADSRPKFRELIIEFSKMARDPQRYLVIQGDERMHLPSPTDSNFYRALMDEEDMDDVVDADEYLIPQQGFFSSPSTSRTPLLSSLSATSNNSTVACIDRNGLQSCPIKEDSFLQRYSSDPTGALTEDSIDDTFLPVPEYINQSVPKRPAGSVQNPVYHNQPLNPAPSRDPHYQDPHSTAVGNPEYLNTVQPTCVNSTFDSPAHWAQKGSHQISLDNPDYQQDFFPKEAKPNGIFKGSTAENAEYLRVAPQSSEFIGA

Compound | composite z-score [1] | composite z-score [2] | composite z-score [3] | z-score [4] | composite z-score [5] | composite z-score [6] | composite z-score [7] | composite z-score [8] | composite z-score [9] | composite z-score [10] | composite z-score [11] | z-score [12] | composite z-score [13] | composite z-score [14] | composite z-score [15] | composite z-score [16] | composite z-score [17] | composite z-score [18] | composite z-score [19] | composite z-score [20]
COCCCN1C(=O)[C@@]2(Cc3ccccc31)c1ccccc1C(=O)N(Cc1ccccc1OC)[C@H]2c1ccc(CO)cc1 | -0.909 | 0.612 | 0.9 | 0.307 (inactive) | -0.426 | -0.428 | -0.352 | 0.154 | 0.514 | 0.157 | -0.739 | -0.185 | -0.283 | 0.0145 | -0.0984 | 0.0759 | -0.138 | 0.417 | 0.145 | 0.212
COCCOC(=O)N1C(=O)[C@@]2(c3cc(C#CCC(C(=O)OC)C(=O)OC)ccc31)[C@H](C(N)=O)[C@H]1C(=O)O[C@H](c3ccccc3)[C@H](c3ccccc3)N1[C@@H]2c1ccc(OCCO)cc1 | 1.13 | 0.271 | 0.25 | -0.517 (inactive) | 1.11 | 1.31 | 0.776 | 1.01 | 0.614 | 0.444 | 1.43 | -1.88 | 0.705 | 1.27 | -0.27 | -0.0161 | 0.184 | 0.177 | 0.775 | 1.44
NCCCC[C@@H]1NC(=O)[C@H]2C[C@@H](C(=O)NCc3ccc(F)cc3)[C@@H](c3ccc(O)cc3)N2C1=O | 1.6 | 0.831 | 1.07 | 0.374 (inactive) | 0.186 | 1.33 | 0.117 | 1 | 0.496 | 1.2 | 1.18 | -0.0038 | 0.567 | 1.17 | 0.428 | -0.0161 | 0.452 | -0.171 | 2.33 | 1.26
COC(=O)C(CC#Cc1ccc2c(c1)[C@]1(C(=O)N2)[C@H](c2ccc(O)cc2)N2[C@H](c3ccccc3)[C@H](c3ccccc3)OC(=O)[C@H]2[C@@H]1C(=O)N1CCc2cc(OC)c(OC)cc2C1)C(=O)OC | 1.38 | 0.505 | 0.724 | -0.541 (inactive) | 0.817 | 1.32 | 0.708 | 1.29 | 1.06 | -0.0531 | 0.85 | -0.163 | 0.737 | 0.267 | -0.521 | 0.324 | 0.383 | -0.23 | 1.25 | 1.55
CC(C)N1CC=CC23O[C@@H]4C=CCCOC(=O)C4[C@H]2C(=O)N(CCCCCO)[C@@H]3C1=O (stereo not given in full) | 1.58 | -0.188 | 0.317 | -0.0254 (inactive) | -0.347 | -1.26 | -0.575 | -0.749 | -1.06 | 0.559 | -0.734 | -0.26 | -1.18 | 0.861 | -1.34 | -0.124 | -0.0011 | -0.123 | 1.92 | 2.25
COC(=O)[C@@]1(CCC(=O)OC(C)(C)C)N=C(c2ccc(OCCCO)cc2)O[C@H]1c1ccccc1CN=[N+]=[N-] | 1.3 | 0.425 | 0.87 | 1.29 (inactive) | -0.035 | -0.546 | -0.827 | 0.157 | -0.346 | 0.282 | 0.263 | -2.6 | -0.471 | 0.183 | -0.222 | 0.0079 | -0.0035 | -0.0655 | 0.868 | 0.592
COC(=O)Cn1c(C(=O)N(C)C)cc2c1C[C@H]1CN(C(=O)c3ccccc3)[C@@](Cc3ccc(OC)cc3)(C(=O)OC)[C@@H]21 | 1.39 | 0.311 | 0.635 | -4.19 (inactive) | 1.13 | -0.196 | 0.0287 | 0.36 | -0.165 | 0.421 | 1.3 | -1.69 | -0.212 | 0.966 | -0.39 | 0.409 | 0.297 | 2.26 | 1.8 | 0.299
CO[C@H]1O[C@H](CO)[C@@H](OC(=O)Nc2ccc3c(c2)OCO3)[C@@H]2OC(=O)[C@@H](Cc3ccccc3)C/C=C/C[C@H](Cc3ccccc3)C(=O)O[C@@H]12 | 0.915 | 0.0902 | 0.259 | 0.216 (inactive) | 1.39 | 0.708 | 0.342 | 0.817 | 0.401 | 0.996 | 1.37 | -2.54 | 0.0694 | 0.929 | -0.728 | 0.0533 | 0.149 | 1.09 | 0.0909 | 0.732
Cc1ccc(S[C@]2(C(=O)NCCCN(C)C)CC(=O)N(Cc3ccccc3Cl)[C@@H]2c2ccc(CO)cc2I)cc1 | -0.393 | 0.844 | 0.864 | -1.53 (inactive) | -1.29 | -1.19 | -1.3 | -0.551 | -1.39 | 1.4 | -0.177 | -1.55 | -1.7 | 0.0681 | 0.283 | -0.1 | -0.0681 | 0.692 | 0.49 | 2.46
CCCCCN1CC=CC23O[C@@H]4C=CCOC(=O)[C@@H]4[C@H]2C(=O)N(CCCCCO)[C@@H]3C1=O (stereo not given in full) | 1.37 | -0.181 | 0.398 | -0.522 (inactive) | -0.893 | -1.15 | -0.728 | -0.52 | -0.63 | 0.676 | -0.678 | -0.0591 | -1.19 | -0.511 | -0.177 | -0.209 | -0.0035 | -0.223 | 0.229 | -0.724
